# Counter-ions that a name gives are not always drawn. ± gives the standard error. Screen size: about 1,300 compounds; about 130 (10%) showed an effect of 50% or more. The entries come from a sample that favours strong results as a whole.
# System: Trichoderma virens ATCC 9645
# Experiment: growth yield (OD600) with compound + IPBC relative to untreated control; higher = less growth inhibition
# Conditions: compound concentration: 100 uM, IPBC concentration: 200 ng/ml
# Summary of the method: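 Trichoderma virens ATCC 9645 spores, from potato dextrose agar plates grown for 7 days, were brought to 15,000 spores ml^−1 in potato dextrose broth and dispensed as 100 μl aliquots into 96-well plates. Each aliquot received library compounds at 100 μM final, with or without a biocide at 200 ng ml^−1, before growth at 30 °C and OD600 readings on a BioTek EL800 at 40 h and 72 h. Growth is expressed relative to the control containing neither agent and represents means of duplicate screens.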
Compound,growth yield (40 h) [%],growth yield (72 h) [%]
OC(c1cc(C(F)(F)F)nc2c(C(F)(F)F)cccc12)C1CCCCN1 (configuration not stated) [Mefloquine hydrochloride] + CCCCNC(=O)OCC#CI [3-iodo-2-propynyl butylcarbamate (IPBC)],74.8 ± 4,103 ± 3.4
CCCCCCCCNC(C)C(O)c1ccc(SC(C)C)cc1 (configuration not stated) [Suloctidil] + CCCCNC(=O)OCC#CI [3-iodo-2-propynyl butylcarbamate (IPBC)],5.08 ± 0.32,33.1 ± 2.5
O=C(O)c1cccnc1Nc1cccc(C(F)(F)F)c1 [Niflumic acid] + CCCCNC(=O)OCC#CI [3-iodo-2-propynyl butylcarbamate (IPBC)],63.9 ± 2.9,85.2 ± 3.1
"CC(C)(S)C(N)C(=O)O (racemic) [D,L-Penicillamine] + CCCCNC(=O)OCC#CI [3-iodo-2-propynyl butylcarbamate (IPBC)]",94.8 ± 8.4,94.2 ± 5.5
CCOc1nc2cccc(C(=O)OCc3oc(=O)oc3C)c2n1Cc1ccc(-c2ccccc2-c2noc(=O)[nH]2)cc1 [Azilsartan kamedoxomil] + CCCCNC(=O)OCC#CI [3-iodo-2-propynyl butylcarbamate (IPBC)],110 ± 5.1,105 ± 2.7
O=C(O)c1ccccc1Nc1cccc(C(F)(F)F)c1 [Flufenamic acid] + CCCCNC(=O)OCC#CI [3-iodo-2-propynyl butylcarbamate (IPBC)],29.1 ± 2.1,59.05 ± 0.32
O=C(O)CCc1nc(-c2ccccc2)c(-c2ccccc2)o1 [Oxaprozin] + CCCCNC(=O)OCC#CI [3-iodo-2-propynyl butylcarbamate (IPBC)],72.7 ± 4.5,85.47 ± 0.73
NC[C@@H]1O[C@H](O[C@H]2[C@@H](O)[C@H](O[C@@H]3[C@@H](O)[C@H](N)C[C@H](N)[C@H]3O[C@H]3O[C@H](CO)[C@@H](O)[C@H](O)[C@H]3N)O[C@@H]2CO)[C@H](N)[C@@H](O)[C@@H]1O [Paromomycin sulfate] + CCCCNC(=O)OCC#CI [3-iodo-2-propynyl butylcarbamate (IPBC)],84 ± 7.2,86.5 ± 2.2
O=C(O)c1cn(C2CC2)c2cc(N3CCNCC3)c(F)cc2c1=O [Ciprofloxacin hydrochloride monohydrate] + CCCCNC(=O)OCC#CI [3-iodo-2-propynyl butylcarbamate (IPBC)],86.2 ± 8.7,91.5 ± 6.3
Cc1cc(CC(=O)O)n(C)c1C(=O)c1ccc(Cl)cc1 [Zomepirac sodium salt] + CCCCNC(=O)OCC#CI [3-iodo-2-propynyl butylcarbamate (IPBC)],89.59 ± 0.64,92.4 ± 2.2
O=C(O)Cc1sc(-c2ccccc2)nc1-c1ccc(Cl)cc1 [Fentiazac] + CCCCNC(=O)OCC#CI [3-iodo-2-propynyl butylcarbamate (IPBC)],25.4,77.1 ± 16
C[N+](C)(CCOc1ccccc1)Cc1ccccc1.O=C([O-])c1cc2ccccc2cc1O [Bephenium hydroxynaphthoate] + CCCCNC(=O)OCC#CI [3-iodo-2-propynyl butylcarbamate (IPBC)],63.5,85.3 ± 2.4
CCOC(=O)c1ccc(C#Cc2ccc3c(c2)C(C)(C)CCS3)nc1 [Tazarotene] + CCCCNC(=O)OCC#CI [3-iodo-2-propynyl butylcarbamate (IPBC)],81.2 ± 2.7,91.6 ± 1.4
CC(NCCc1ccc(O)cc1)C(O)c1ccc(O)cc1 (configuration not stated) [Ritodrine hydrochloride] + CCCCNC(=O)OCC#CI [3-iodo-2-propynyl butylcarbamate (IPBC)],83.07 ± 0.16,92.4 ± 0.32
O=C(CCCN1CCC2(CC1)C(=O)NCN2c1ccccc1)c1ccc(F)cc1 [Spiperone] + CCCCNC(=O)OCC#CI [3-iodo-2-propynyl butylcarbamate (IPBC)],77.8 ± 2.9,90.4 ± 0.21
Cc1cc(C(C)(C)CC(C)(C)C)ccc1OCCOCC[N+](C)(C)Cc1ccccc1 [Methyl benzethonium chloride] + CCCCNC(=O)OCC#CI [3-iodo-2-propynyl butylcarbamate (IPBC)],2.86 ± 0.64,2.62 ± 0.1
CCCc1nc(C(C)(C)O)c(C(=O)O)n1Cc1ccc(-c2ccccc2-c2nnn[nH]2)cc1 [Olmesartan] + CCCCNC(=O)OCC#CI [3-iodo-2-propynyl butylcarbamate (IPBC)],107 ± 1.3,104 ± 1.4
CN[C@@H]1[C@@H](O[C@H]2O[C@H](CO)[C@@H](N)[C@H](O)[C@H]2O)OC2C[C@@H](N)[C@@H](O[C@H]3[C@H](O)[C@@H](O)[C@H](N)C[C@@H]3N)OC2[C@@H]1O (some centres not stated) [Apramycin] + CCCCNC(=O)OCC#CI [3-iodo-2-propynyl butylcarbamate (IPBC)],96.6 ± 4.1,97.1 ± 1.5
O=C(CCCN1CCC(O)(c2ccc(Br)cc2)CC1)c1ccc(F)cc1 [Bromperidol] + CCCCNC(=O)OCC#CI [3-iodo-2-propynyl butylcarbamate (IPBC)],64.3 ± 2.1,87.3 ± 1.5
CCC(=O)O[C@]1(C(=O)SCF)[C@H](C)C[C@H]2[C@@H]3C[C@H](F)C4=CC(=O)C=C[C@]4(C)[C@@]3(F)[C@@H](O)C[C@@]21C [Fluticasone propionate] + CCCCNC(=O)OCC#CI [3-iodo-2-propynyl butylcarbamate (IPBC)],101 ± 0.64,99.63 ± 0.42
O=C(OCCOCCO)c1ccccc1Nc1cccc(C(F)(F)F)c1 [Etofenamate] + CCCCNC(=O)OCC#CI [3-iodo-2-propynyl butylcarbamate (IPBC)],59.2 ± 1.4,94.4 ± 2.1

Compound,growth yield (40 h) [%],growth yield (72 h) [%]
CCCN(CCC)S(=O)(=O)c1ccc(C(=O)O)cc1 [Probenecid] + CCCCNC(=O)OCC#CI [3-iodo-2-propynyl butylcarbamate (IPBC)],81.5 ± 4.9,86.1 ± 0.73
CCC(=O)O[C@@H](O[P@](=O)(CCCCc1ccccc1)CC(=O)N1C[C@H](C2CCCCC2)C[C@H]1C(=O)O)C(C)C [Fosinopril] + CCCCNC(=O)OCC#CI [3-iodo-2-propynyl butylcarbamate (IPBC)],86.9 ± 9.1,94.8 ± 7.3
CC(C)(C)CC(C)(C)c1ccc(OCCOCC[N+](C)(C)Cc2ccccc2)cc1 [Benzethonium chloride] + CCCCNC(=O)OCC#CI [3-iodo-2-propynyl butylcarbamate (IPBC)],3.18 ± 0.32,2.52 ± 0.42
COC1=C(OC)C(=O)C(CCCCCCCCCCO)=C(C)C1=O [Idebenone] + CCCCNC(=O)OCC#CI [3-iodo-2-propynyl butylcarbamate (IPBC)],49.1 ± 8.1,73.9 ± 4.5
O=C(O)Cc1ccc(-c2ccccc2)cc1 [Felbinac] + CCCCNC(=O)OCC#CI [3-iodo-2-propynyl butylcarbamate (IPBC)],56.2 ± 4.1,91.9 ± 4.6
CCCN(CCC)CCc1cccc2c1CC(=O)N2 [Ropinirole hydrochloride] + CCCCNC(=O)OCC#CI [3-iodo-2-propynyl butylcarbamate (IPBC)],84.8 ± 1.3,90.61 ± 0.42
CCCCNc1ccc(C(=O)OCCOCCOCCOCCOCCOCCOCCOCCOCCOC)cc1 [Benzonatate] + CCCCNC(=O)OCC#CI [3-iodo-2-propynyl butylcarbamate (IPBC)],77.4 ± 1.1,83.27 ± 0.42
COC1=CC(=O)C[C@@H](C)[C@]12Oc1c(Cl)c(OC)cc(OC)c1C2=O [Griseofulvin] + CCCCNC(=O)OCC#CI [3-iodo-2-propynyl butylcarbamate (IPBC)],48.8 ± 3.6,85.2 ± 1.1
CCn1cc(C(=O)O)c(=O)c2cc(F)c(N3CCNC(C)C3)c(F)c21 (configuration not stated) [Lomefloxacin hydrochloride] + CCCCNC(=O)OCC#CI [3-iodo-2-propynyl butylcarbamate (IPBC)],87.4 ± 8.3,96.3 ± 6.5
COc1cc2c(c(OC)c1OC)-c1ccc(OC)c(=O)cc1[C@@H](NC(C)=O)CC2 [Colchicine] + CCCCNC(=O)OCC#CI [3-iodo-2-propynyl butylcarbamate (IPBC)],88.5 ± 6.8,92.9 ± 1.7
CCCCNc1c(C(=O)OCC)c(C)nc2c1cnn2CC [Tracazolate hydrochloride] + CCCCNC(=O)OCC#CI [3-iodo-2-propynyl butylcarbamate (IPBC)],21.9,53.7 ± 0.21
CNCC[C@@H](Oc1ccccc1C)c1ccccc1 [Tomoxetine hydrochloride] + CCCCNC(=O)OCC#CI [3-iodo-2-propynyl butylcarbamate (IPBC)],78.31 ± 0.48,87.89 ± 0.84
C#CCN[C@@H]1CCc2ccccc21 [Rasagiline] + CCCCNC(=O)OCC#CI [3-iodo-2-propynyl butylcarbamate (IPBC)],84.5 ± 1.3,85.6 ± 1.1
CSc1nc2cc(Cl)c(Oc3cccc(Cl)c3Cl)cc2[nH]1 [Triclabendazole] + CCCCNC(=O)OCC#CI [3-iodo-2-propynyl butylcarbamate (IPBC)],66.7 ± 3.2,120 ± 6.5
CN1CCN(C2=Nc3cc(Cl)ccc3Nc3ccccc32)CC1 [Clozapine] + CCCCNC(=O)OCC#CI [3-iodo-2-propynyl butylcarbamate (IPBC)],65.6 ± 2.7,93.8 ± 2.7
OCCN1C[C@H](O)[C@@H](O)[C@H](O)[C@H]1CO [Miglitol] + CCCCNC(=O)OCC#CI [3-iodo-2-propynyl butylcarbamate (IPBC)],90.1 ± 9.1,93 ± 4.5
CCCCNc1ccc(C(=O)OCCN(C)C)cc1 + CCCCNC(=O)OCC#CI [3-iodo-2-propynyl butylcarbamate (IPBC)],81.5 ± 1.4,88.2 ± 0.32
NC(=O)N1c2ccccc2C=Cc2ccccc21 [Carbamazepine] + CCCCNC(=O)OCC#CI [3-iodo-2-propynyl butylcarbamate (IPBC)],92.8 ± 1.9,93.8 ± 1.1
CC(CCc1ccccc1)NC(C)C(O)c1ccc(O)cc1 (configuration not stated) [Nylidrin] + CCCCNC(=O)OCC#CI [3-iodo-2-propynyl butylcarbamate (IPBC)],95.3 ± 2.9,96.59 ± 0.1
O=C(CCCN1CCC(O)(c2ccc(Cl)cc2)CC1)c1ccc(F)cc1 [Haloperidol] + CCCCNC(=O)OCC#CI [3-iodo-2-propynyl butylcarbamate (IPBC)],10.2 ± 1.9,60.4 ± 4.4
